In PubChem BioAssay (NCI):
The panel holds about 83,000 compounds, 20% with a hit somewhere; the sample as a whole holds those more often.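 Single-concentration screen, 48 h exposure, 96-well plates. Endpoint: percent growth. Below 10 = active.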 Calls of active or inactive are those of the source.

Legend:
Assay in all cases: NCI-60 one-dose screen, 48 h (100 = growth as untreated, 0 = no growth, -100 = all killed)
Conditions in all cases: 10 µM unless noted
T-47D breast = test system: T-47D breast
MDA-MB-435 melanoma = test system: MDA-MB-435 melanoma
SW-620 colon = test system: SW-620 colon
MCF7 breast = test system: MCF7 breast
HCT-116 colon = test system: HCT-116 colon
HCC-2998 colon = test system: HCC-2998 colon
KM12 colon = test system: KM12 colon

Measured: growth

CC(C)(C)n1cc(-c2ccnc(NCCCNS(=O)(=O)c3ccc(C(F)(F)F)cc3)c2)c(-c2cccc(O)c2)n1
inactive: T-47D breast 31.3% | MDA-MB-435 melanoma 32.2% | HCT-116 colon 16.1%
active: SW-620 colon 0.471% | MCF7 breast 1.14% | HCC-2998 colon -63% | KM12 colon -14.2%

COc1ccc(-c2cc(-c3ccccc3)nc(SCCCC(=O)NO)n2)cc1OC
active: T-47D breast 2.62% | MDA-MB-435 melanoma 9.02% | MCF7 breast 4.19% | HCT-116 colon 5.58%
inactive: SW-620 colon 12.5% | HCC-2998 colon 34.7% | KM12 colon 13.1%

CC(C)(C)n1cc(-c2ccnc(NCCNS(=O)(=O)c3ccc(C(F)(F)F)cc3)c2)c(-c2cccc(O)c2)n1
active: HCC-2998 colon -0.263%
inactive: T-47D breast 32.1% | MDA-MB-435 melanoma 63.3% | MCF7 breast 17.3% | HCT-116 colon 29.5% | KM12 colon 41.8%

CSc1nc2c(c(=O)[nH]1)C(c1ccc(C)cc1)C=C(C(=O)O)N2 (stereo unspecified)
inactive: T-47D breast 96.6% | MDA-MB-435 melanoma 102% | SW-620 colon 99.8% | MCF7 breast 101% | HCT-116 colon 109% | HCC-2998 colon 102% | KM12 colon 112%

COc1cc(-c2nn(-c3cccc(NC(=O)c4ccc(Cl)c(C(F)(F)F)c4)c3)cc2-c2ccncc2)ccc1Cl
active: MDA-MB-435 melanoma -26.8%
inactive: T-47D breast 26.2% | SW-620 colon 36.1% | MCF7 breast 37.6% | HCT-116 colon 24% | KM12 colon 28.8%

COc1cc(/C=C/C(=O)c2cccc(-n3cc(-c4cc(OC)c(OC)c(OC)c4)[nH]c3=O)c2)cc(OC)c1OC
active: T-47D breast 8.37% | MDA-MB-435 melanoma 3.2% | SW-620 colon -47.2% | MCF7 breast -5.04% | HCT-116 colon -78.3% | KM12 colon -83.4%
inactive: HCC-2998 colon 23.1%

Cc1nc2c3c(ncn2n1)Oc1c(c(=O)[nH]c2ccccc12)C3c1ccc(Cl)cc1 (stereo unspecified)
inactive: T-47D breast 86% | MDA-MB-435 melanoma 102% | SW-620 colon 95.4% | MCF7 breast 91.6% | HCT-116 colon 88.8% | HCC-2998 colon 102% | KM12 colon 99.2%

COc1ccc(S(=O)(=O)NCCCNc2nccc(-n3ccc4cccnc43)n2)cc1
inactive: T-47D breast 78.2% | SW-620 colon 113% | MCF7 breast 98.7% | HCT-116 colon 105% | HCC-2998 colon 111% | KM12 colon 94.6%

CC(C)(C)N1CCC1C(N)=O (stereo unspecified)
inactive: T-47D breast 99.5% | MDA-MB-435 melanoma 103% | MCF7 breast 104% | HCT-116 colon 77.4% | HCC-2998 colon 47% | KM12 colon 99.2%

CN(CCCCCl)P(=O)(OCc1ccc([N+](=O)[O-])o1)C(F)(F)C[C@H](NC(=O)CNC(=O)c1ccc(N=[N+]=[N-])cc1)C(=O)NCCc1ccc(O)cc1 (stereo partly specified)
inactive: T-47D breast 90.5% | MDA-MB-435 melanoma 41.5% | SW-620 colon 37.6% | MCF7 breast 61.6% | HCT-116 colon 78.4% | HCC-2998 colon 98.4% | KM12 colon 91.1%

O=C(Nc1ccncc1)C(=O)c1cn(S(=O)(=O)c2ccc(Cl)cc2)c2ccccc12
inactive: T-47D breast 41.2% | SW-620 colon 10.4% | MCF7 breast 16.8% | HCT-116 colon 15.3% | HCC-2998 colon 54.7% | KM12 colon 19.8%

CC(C)(C)OC(=O)NC(CSCc1ccccc1)C(=O)ON1C(=O)CCC1=O (stereo unspecified)
inactive: T-47D breast 93.9% | MDA-MB-435 melanoma 109% | SW-620 colon 105% | MCF7 breast 98.4% | HCT-116 colon 92.5% | HCC-2998 colon 101% | KM12 colon 109%

CC(C)(C)n1cc(-c2ccnc(NCCCNS(=O)(=O)c3ccc(Cl)cc3)c2)c(-c2cccc(O)c2)n1
inactive: MDA-MB-435 melanoma 15.6%
active: T-47D breast 5.38% | SW-620 colon -38% | MCF7 breast -12.1% | HCT-116 colon 6.49% | HCC-2998 colon -81.5% | KM12 colon -36.5%

COc1cc(-c2nn(-c3cccc(NC(=O)Nc4ccc(Cl)c(Cl)c4)c3)cc2-c2ccncc2)ccc1Cl
active: T-47D breast 2.98% | MDA-MB-435 melanoma -45.8% | MCF7 breast 1.73% | HCT-116 colon 8.67% | HCC-2998 colon 2.84% | KM12 colon 1.3%

COc1ccc(C(=O)N2NC(=O)/C(=C/c3ccc(F)cc3)N=C2c2ccccc2)cc1
inactive: T-47D breast 95.6% | MDA-MB-435 melanoma 87.6% | SW-620 colon 69.3% | MCF7 breast 96.6% | HCT-116 colon 81.2% | HCC-2998 colon 97.4% | KM12 colon 85.5%

COc1cc(/C=C/c2cc(/C=C/c3ccc(O)c(OC)c3)n(C(N)=O)n2)ccc1O
active: T-47D breast -7.56% | MDA-MB-435 melanoma -46% | SW-620 colon 0.998% | MCF7 breast -16.4% | HCT-116 colon -39.2% | HCC-2998 colon 7.85% | KM12 colon 3.47%
